These results are taken from PubChem BioAssay (NCATS).

The test system of one experiment is 3D7. The experiment can be described thus: qHTS profiling for inhibitors of Plasmodium falciparum proliferation (AID 504749). Also: nearly all actives have a fitted effect of over 60% in size. Conditions: P. falciparum in erythrocytes, SYBR Green DNA, 72 h; series mostly up to 28.7 µM. An outline of the steps:
(§1)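 P. falciparum-infected erythrocytes (0.3% parasitemia, 2.5% hematocrit final) were exposed to compounds for 72 h at 37 C in 5% CO2, then lysed with SYBR Green buffer overnight at room temperature; parasite DNA fluorescence was normalized to artemisinin and DMSO controls.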
For orientation: qHTS replaces the single test concentration by a dilution series.

The subject of another experiment is CP215. Described as above. Conditions: P. falciparum in erythrocytes, SYBR Green DNA, 72 h; series mostly up to 28.7 µM. In short, it runs like this:
as §1

The subject of a further experiment is CP256. Described as above. To be noted: P. falciparum in erythrocytes, SYBR Green DNA, 72 h; series mostly up to 28.7 µM. An outline of the steps:
as §1

The test system of another experiment is CP260. The experiment is described as above. Conditions: P. falciparum in erythrocytes, SYBR Green DNA, 72 h; series mostly up to 28.7 µM. An outline of the steps:
as §1

Another experiment deals with DIV14. The experiment is described as above. To be noted: P. falciparum in erythrocytes, SYBR Green DNA, 72 h; series mostly up to 28.7 µM. In short, it runs like this:
as §1

For the next experiment, the system named is DIV17. The description is as above. To be noted: P. falciparum in erythrocytes, SYBR Green DNA, 72 h; series mostly up to 28.7 µM. In short, it runs like this: as §1
The subject of a further experiment is GB4. The experiment is described as above. Conditions: P. falciparum in erythrocytes, SYBR Green DNA, 72 h; series mostly up to 28.7 µM. In short, it runs like this: as §1
In the next experiment the test system is ICS. Described as above. Conditions: P. falciparum in erythrocytes, SYBR Green DNA, 72 h; series mostly up to 28.7 µM. An outline of the steps: as §1
Another experiment has as its system W2. The experiment is described as above. To be noted: P. falciparum in erythrocytes, SYBR Green DNA, 72 h; series mostly up to 28.7 µM. In short, it runs like this: as §1
Experiment [1] can be described thus: S16 Schwann cell PMP22 intronic element beta-lactamase assay (AID 624044; calls by dose curve; also: nearly all actives have a fitted effect of over 15% in size). An outline of the steps: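 Rat S16 Schwann cells with beta-Lac driven by a PMP22 intronic element, compound-treated 24 h at 37 °C. LiveBLAzer FRET B/G read: 460 nm normalized to potassium clavulanate vs DMSO; 535 nm FRET as viability; concentration-effect curves classified.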

Molecules are shown by their SMILES. Results filed as inconclusive are left out. The source made the active and inactive calls. Unless noted, calls follow the shape of the dose curve; as a rule, active = well fitted inhibition curve with a large enough effect; inconclusive = small, poorly fitted or top-dose-only effect; inactive = flat fitted curve, though single readings scatter. Numbered stars: 1 amine (or outer) side, 2 acyl side, 3 side chain; on linkers, the order of the positions; unused ones are H or OH. Bridge positions count the residues as written; N and C are the ends. Square brackets hold non-standard residues; d marks the D form. Peptide text beside a SMILES is read from it. * marks the point of attachment. ξ: configuration not given here. ΔAla(Z-3-ureido) = NC(=O)N/C=C(\N)C(=O)O; ξDab(CH2SO3H) = NC(CCNCS(=O)(=O)O)C(=O)O; X1 = NC1=NCCC(C(N[*:1])C(=O)[*:2])N1; Heptanoyl(6-Me) = CC(C)CCCCC(=O)*; ξβ3hOrn = NCCCC(N)CC(=O)*; Orn = NCCC[CH](N)C(=O)O; Dab = NCC[CH](N)C(=O)O; Dap = NC[CH](N)C(=O)O
Potency is read from the fitted curve at half-maximal effect.

Consider `CC(=O)OCC(=O)[C@@]1(O)CCC2C3CCC4=CC(=O)CC[C@]4(C)C3=CC[C@@]21C` (stereo partly drawn), for which the Potency result in the experiment on 3D7, in the experiment on CP215, in the experiment on CP256, with CP260, with DIV14 and in the experiment with DIV17 was “inactive” each time. In addition, the Potency result in the experiment on GB4, with ICS and in the experiment on W2 was “inactive” in each case.

As for `CC(C)C(NC(=O)C(CC(=O)O)NC(=O)C(CCCCN)NC(=O)C(N)CCCN=C(N)N)C(=O)NC(Cc1ccc(O)cc1)C(=O)O` (stereo not drawn) (H-RKDVY-OH; configuration not given here), the Potency entry (in experiment [1]; with 3D7; in the experiment with CP215; in the experiment with CP256; in the experiment with DIV14; with DIV17) was “inactive” each time. Besides, the Potency result in the experiment with GB4, with ICS and in the experiment on W2 was “inactive” in each case.

As to `C=CC1=C(C(=O)O)N2C(=O)[C@@H](NC(=O)C(N=O)c3csc(N)n3)[C@H]2SC1` (stereo partly drawn), the Potency entry (in [1]; with 3D7; with CP215; with CP256; in the experiment with CP260; with DIV14) was “inactive” throughout. Moreover, the Potency entry with DIV17, in the experiment with GB4 and with ICS was “inactive” each time.

With `CCC(C)C1NC(=O)C(CCNCS(=O)(=O)O)NC(=O)C(NC(=O)C(CCNCS(=O)(=O)O)NC(=O)C(NC(=O)C(CCNCS(=O)(=O)O)NC(=O)CCCCC(C)C)C(C)O)CCNC(=O)C(C(C)O)NC(=O)C(CCNCS(=O)(=O)O)NC(=O)C(CCNCS(=O)(=O)O)NC(=O)C(C(C)CC)NC1=O` (stereo not drawn) ({Heptanoyl(6-Me)}-[ξDab(CH2SO3H)]T[ξDab(CH2SO3H)][Dab][ξDab(CH2SO3H)]II[ξDab(CH2SO3H)][ξDab(CH2SO3H)]T; lactam 4-C; configuration not given here), the Potency result (in experiment [1]; in the experiment on 3D7; in the experiment on DIV14; in the experiment on DIV17; in the experiment on GB4; in the experiment with ICS) was “inactive” in each case. The Potency entry in the experiment on W2 is “inactive”.

As for `O=C(OCC1OC(OC(=O)c2cc(O)c(O)c(OC(=O)c3cc(O)c(O)c(O)c3)c2)[C@@H](OC(=O)c2cc(O)c(O)c(OC(=O)c3cc(O)c(O)c(O)c3)c2)C(OC(=O)c2cc(O)c(O)c(OC(=O)c3cc(O)c(O)c(O)c3)c2)C1OC(=O)c1cc(O)c(O)c(OC(=O)c2cc(O)c(O)c(O)c2)c1)c1cc(O)c(O)c(OC(=O)c2cc(O)c(O)c(O)c2)c1` (stereo partly drawn), the Potency in [1] was 22400 nM (active); in the experiment on 3D7, 2000 nM (active); in the experiment on CP215, 3790 nM (active); with CP256, 3550 nM (active); in the experiment with CP260, 3550 nM (active); in the experiment on DIV14 it was 3790 nM (active). Besides, the Potency with DIV17 is 2690 nM (active); in the experiment with GB4, 3380 nM (active); with ICS, 2510 nM (active); with W2 it was 1510 nM (active).

With `NCCCC(N)CC(=O)NCC1NC(=O)C(CO)NC(=O)C(N)CNC(=O)C(C2CCN=C(N)N2)NC(=O)/C(=C/NC(N)=O)NC1=O` (stereo not drawn) (H-[Dap]S[Dap](ξβ3hOrn)[ΔAla(Z-3-ureido)][X1]; lactam 1-C; configuration not given here), the Potency result (in experiment [1]; in the experiment on 3D7; with CP215; in the experiment with CP256; in the experiment on CP260; in the experiment with DIV14) was “inactive” in each case. Further, the Potency result in the experiment on DIV17, with GB4, in the experiment on ICS and in the experiment on W2 was “inactive” each time.

Turning to `NC(=O)CCC1NC(=O)C(Cc2ccccc2)NC(=O)C(Cc2ccc(O)cc2)NC(=O)CCSSCC(C(=O)N2CCCC2C(=O)NC(CCCN=C(N)N)C(=O)NCC(N)=O)NC(=O)C(CC(N)=O)NC1=O` (stereo not drawn), the Potency result (in experiment [1]; in the experiment with 3D7; in the experiment with CP215; with CP256; with CP260; in the experiment with DIV14) was “inactive” in each case. Also, the Potency result with DIV17, in the experiment on GB4, with ICS and in the experiment with W2 was “inactive” in each case.

Take `CC(C)CC1NC(=O)C(CCCN)NC(=O)C(C(C)C)NC(=O)C2CCCN2C(=O)C(Cc2ccccc2)NC(=O)C(CC(C)C)NC(=O)C(CCCN)NC(=O)C(C(C)C)NC(=O)C2CCCN2C(=O)C(Cc2ccccc2)NC1=O` (stereo not drawn) (cyclo(FPV[Orn]LFPV[Orn]L); configuration not given here): the Potency in experiment [1] was 12600 nM (active); in the experiment on CP215, 1.1 nM (active); in the experiment on CP256 it was 4 nM (active); in the experiment on CP260, 0.9 nM (active); in the experiment on GB4, 0.5 nM (active); with ICS, 0.3 nM (active). In addition, the Potency in the experiment with W2 was 0.2 nM (active).

With `CC(C)CC(NC(=O)C(COC(C)(C)C)NC(=O)C(Cc1ccc(O)cc1)NC(=O)C(CO)NC(=O)C(Cc1c[nH]c2ccccc12)NC(=O)C(Cc1cnc[nH]1)NC(=O)C1CCC(=O)N1)C(=O)NC(CCCN=C(N)N)C(=O)N1CCCC1C(=O)NNC(N)=O` (stereo not drawn), the Potency entry in the experiment on 3D7, with CP215, with CP256, with DIV14, in the experiment with DIV17 and with GB4 was “inactive” throughout. Besides, the Potency entry in the experiment with ICS and with W2 was “inactive” throughout.

Take `CC(N)C(=O)NCC(=O)NC1CSSCC(C(=O)O)NC(=O)C(CO)NC(=O)C(C(C)O)NC(=O)C(Cc2ccccc2)NC(=O)C(C(C)O)NC(=O)C(CCCCN)NC(=O)C(Cc2c[nH]c3ccccc23)NC(=O)C(Cc2ccccc2)NC(=O)C(Cc2ccccc2)NC(=O)C(CC(N)=O)NC(=O)C(CCCCN)NC1=O` (stereo not drawn): the Potency entry in the experiment on 3D7, in the experiment on CP215, in the experiment on CP256, in the experiment with CP260, with DIV14 and with DIV17 was “inactive” each time. In addition, the Potency result in the experiment on GB4, in the experiment with ICS and in the experiment on W2 was “inactive” each time.
